{"source": "PubChem BioAssay AID1850", "about": "(Southern Research Specialized Biocontainment Screening …, 2009)", "note": "Among all 310,000 compounds or so, about 1,000 (0.32%) were called active. These entries were drawn from the full list. Measured potencies and affinities stand elsewhere. Values without a mark were called inactive. The rule behind the calls is not given here."}
{"assay": "Inhibition of PhoP regulon, Salmonella typhi GFP reporter cells, confirmation, 4 h (AID 1850);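 note: 0% = induced wells with vehicle and 100% = uninduced wells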", "conditions": "Salmonella Typhi PhoP-promoter GFP reporter, fluorescence, at 50 µM, active compounds read high", "units": {"inhibition": "%"}}
{"smiles": "COc1ccccc1/C=N/NC(=O)c1nnn(-c2nonc2N)c1CSC1=NCCS1", "inhibition": -3.46}
{"smiles": "COc1cc(/C=C/C(=O)Nc2ccncc2)cc(OC)c1OC", "inhibition": 9.98}
{"smiles": "Cc1nn(-c2ccccc2)c(N2CCCC2)c1/C=N/NC(=O)c1cc(-c2cccs2)nc2ccccc12", "inhibition": -12.2}
{"smiles": "CCOC(=O)C1(CCCc2ccccc2)CCN(C(=O)CCN2CCCCC2=O)CC1", "inhibition": -9.1}
{"smiles": "O=C(c1ccc(COc2ccccc2Cl)o1)N1N=C(C(F)F)CC1(O)C(F)F", "note": "(stereo not drawn)", "inhibition": -0.36}
{"smiles": "Cc1ccc(C(O)P(=O)(Oc2ccccc2)Oc2ccccc2)cc1", "note": "(stereo not drawn)", "inhibition": -35.5}
{"smiles": "COc1ccc(NC(=O)CCN2C(=O)C3CC=C(Cl)CC3C2=O)cc1", "note": "(stereo not drawn)", "inhibition": -3.04}
{"smiles": "C#CCOCCOCCOCCNc1nc(N2CCN(C(=O)CCCCCCCCCCNC(=O)[C@@H](CCC(=O)O)n3cc(CCCCCN)nn3)CC2)nc(N2CCN(C(=O)CCCCCCCCCCNC(=O)[C@H](CO)n3cc(CCCCCN)nn3)CC2)n1", "inhibition": -6.21}
{"smiles": "C#CCOCCOCCOCCNc1nc(N2CCN(C(=O)CCCCCCCCCCNC(=O)[C@H](CO)n3cc(CCCSC)nn3)CC2)nc(N2CCN(C(=O)CCCCCCCCCCNC(=O)[C@H](CCCN=C(N)N)n3cc(C[C@@H](C)CC)nn3)CC2)n1", "inhibition": 25.4}
{"smiles": "C#CCOCCOCCOCCNc1nc(N2CCN(C(=O)CCCCCCCCCCNC(=O)[C@@H](CCC(=O)O)n3cc(CCCCCN)nn3)CC2)nc(N2CCN(C(=O)CCCCCCCCCCNC(=O)[C@H](CCCCN)n3cc(C[C@@H](C)CC)nn3)CC2)n1", "inhibition": -7.23}
{"smiles": "C#CCOCCOCCOCCNc1nc(N2CCN(C(=O)CCCCCCCCCCNC(=O)[C@@H](CCC(=O)O)n3cc(CCCCCN)nn3)CC2)nc(N2CCN(C(=O)CCCCCCCCCCNC(=O)[C@H](CO)n3cc(CCCSC)nn3)CC2)n1", "inhibition": -11.4}
{"smiles": "C#CCOCCOCCOCCNc1nc(N2CCN(C(=O)CCCCCCCCCCNC(=O)[C@H](CO)n3cc(CCCSC)nn3)CC2)nc(N2CCN(C(=O)CCCCCCCCCCNC(=O)[C@H](CCCCN)n3cc(C[C@@H](C)CC)nn3)CC2)n1", "inhibition": -5.02}
{"smiles": "C#CCOCCOCCOCCNc1nc(N2CCN(C(=O)CCCCCCCCCCNC(=O)Cn3cc(C[C@@H](C)O)nn3)CC2)nc(N2CCN(C(=O)CCCCCCCCCCNC(=O)[C@H](CCCCN)n3cc(C[C@@H](C)CC)nn3)CC2)n1", "inhibition": 14.8}
{"smiles": "CC1CCCN(C(=O)C23CCC(C)(C(=O)C2)C3(C)C)C1", "note": "(stereo not drawn)", "inhibition": -4.73}
{"smiles": "COc1cc(CCC(=O)N2CC(C)OC(C)C2)cc(OC)c1OC", "note": "(stereo not drawn)", "inhibition": -14.2}
{"smiles": "CC(C)CN(C(=O)CN(C)C(=O)c1ccco1)c1c(N)n(CC(C)C)c(=O)[nH]c1=O", "inhibition": -1.06}
{"smiles": "Cc1cc2oc(=O)cc(Cn3ncc(Cl)c(Cl)c3=O)c2cc1Cl", "inhibition": -3.81}
{"smiles": "Cc1cccc(OCCNc2cc(N3CCN(C)CC3)ccc2[N+](=O)[O-])c1", "inhibition": -4.31}
{"smiles": "COC(=O)[C@@H](NC(=O)c1ccccc1)[C@@H](C)O", "inhibition": -3.17}
{"smiles": "COc1cccc(CN2CC(C(=O)NC3CCC3)CCC2=O)c1", "note": "(stereo not drawn)", "inhibition": -3.12}
{"smiles": "C/C(=N\\Nc1ccccc1Cl)c1ccc(-n2ccnc2)cc1", "inhibition": 7.81}
{"smiles": "CCCCOC(=O)c1ccc(NC(=O)COC(=O)CSc2nc(C)cc(C)n2)cc1", "inhibition": -5.18}
{"smiles": "CNCCC1Sc2ccccc2Oc2ccccc21", "note": "(stereo not drawn)", "inhibition": 10.6}
{"smiles": "CN(C)CCC1Sc2ccccc2Oc2ccccc21", "note": "(stereo not drawn)", "inhibition": -1.34}
{"smiles": "COc1ccccc1NC(=O)CSc1nnc(CCC(=O)Nc2ccccc2F)n1C", "inhibition": -5.48}
{"smiles": "Cc1ccc(C(=O)Nn2cnnc2)cc1", "inhibition": -11.2}
{"smiles": "CCOC(=O)C1C(c2cccs2)NC(=O)N(C)C1(O)C(F)(F)F", "note": "(stereo not drawn)", "inhibition": -2.14}
{"smiles": "O=C1NC(c2ccccc2)C(C(=O)c2cccs2)C(O)(C(F)(F)F)N1", "note": "(stereo not drawn)", "inhibition": 0.79}
{"smiles": "COc1cc(C2NC(=O)NC(O)(C(F)(F)F)C2C(=O)c2cccs2)ccc1O", "note": "(stereo not drawn)", "inhibition": -4.52}
{"smiles": "O=C1NC(c2ccncc2)C(C(=O)c2cccs2)C(O)(C(F)(F)F)N1", "note": "(stereo not drawn)", "inhibition": 2.95}
{"smiles": "CCc1nnc(NC(=O)CN2CCN(CC)CC2)s1", "inhibition": -8.02}
{"smiles": "Nc1c2ccccc2nc2ccccc12", "inhibition": 17.1}
{"smiles": "Cc1cccc2nc3ccccc3cc12", "inhibition": -7.86}
{"smiles": "COCCNC(=O)c1ccc(CN2CCC(Cc3ccccc3)CC2)cc1", "inhibition": -1.7}
{"smiles": "CCOC(=O)C1CCN(C(=O)c2ccccc2NS(=O)(=O)c2ccc(C)cc2)CC1", "inhibition": -7.2}
{"smiles": "CC(Sc1nnc(N)s1)C(=O)Nc1ccc2c(c1)OCCO2", "note": "(stereo not drawn)", "inhibition": -3.64}
{"smiles": "CCCNC(=O)Cn1cnc([N+](=O)[O-])n1", "inhibition": -4.49}
{"smiles": "O=[N+]([O-])c1ccc(C(O)C(CO)NC(=S)Nc2ccccc2)cc1", "note": "(stereo not drawn)", "inhibition": 11.5}
{"smiles": "NC(CO)C(O)c1ccc([N+](=O)[O-])cc1", "note": "(stereo not drawn)", "inhibition": -4.54}
{"smiles": "CCOC(=O)C(NC(C)=O)C(O)c1ccc([N+](=O)[O-])cc1", "note": "(stereo not drawn)", "inhibition": 3.41}
{"smiles": "O=C(Cc1ccccc1)NC(C(=O)O)C(O)c1ccc([N+](=O)[O-])cc1", "note": "(stereo not drawn)", "inhibition": 3.65}
{"smiles": "CC(Cc1ccccc1)NC(=O)Cc1ccc([N+](=O)[O-])cc1", "note": "(stereo not drawn)", "inhibition": -4.09}
{"smiles": "O=C(O)CC(Cc1ccc(Cl)cc1)C(=O)Nc1ccc([N+](=O)[O-])cc1", "note": "(stereo not drawn)", "inhibition": -5.39}
